Screening data (PubChem)
Only a selection was taken, and hits are over-represented in it overall.
RECQ1 inh-1 = inhibitors of human RECQ1 DNA helicase; AID 2549; actives 0.54% (n = 240,000); Potency, µM (top dose mostly 57.3 µM), usual class: inhibitors; RECQ1 DNA unwinding, red fluorescence kinetic read; further: nearly all actives have a fitted effect of over 30% in size
Target sequence (P46063 whole entry, looked up): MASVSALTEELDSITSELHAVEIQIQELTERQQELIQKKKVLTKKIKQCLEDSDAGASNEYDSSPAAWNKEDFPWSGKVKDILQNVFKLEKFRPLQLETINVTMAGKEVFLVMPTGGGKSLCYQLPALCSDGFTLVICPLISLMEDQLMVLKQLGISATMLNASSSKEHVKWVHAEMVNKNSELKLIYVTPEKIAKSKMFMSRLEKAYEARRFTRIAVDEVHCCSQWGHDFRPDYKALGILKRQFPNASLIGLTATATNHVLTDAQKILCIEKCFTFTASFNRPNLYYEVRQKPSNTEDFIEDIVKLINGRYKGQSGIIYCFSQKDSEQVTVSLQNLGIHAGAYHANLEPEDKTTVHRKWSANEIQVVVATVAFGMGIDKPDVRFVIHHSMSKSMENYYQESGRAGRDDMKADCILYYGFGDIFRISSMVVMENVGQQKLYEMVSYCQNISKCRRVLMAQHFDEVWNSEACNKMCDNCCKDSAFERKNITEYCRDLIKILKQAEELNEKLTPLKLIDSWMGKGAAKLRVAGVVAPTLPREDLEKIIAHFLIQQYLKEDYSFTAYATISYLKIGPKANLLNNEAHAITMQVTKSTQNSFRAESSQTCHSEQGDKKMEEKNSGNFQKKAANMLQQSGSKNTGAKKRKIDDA
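50 nM RECQ1T1 preincubated 15 min with compound in Tris pH 8.0 buffer with MgCl2, DTT, Tween-20 and 2.5 ug/ml poly(dI-dC); started with 200 nM TAMRA/BHQ-2 forked duplex and 2 mM ATP. Unwinding read as fluorescence (525/598 nm), two reads 2 h apart.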
TDP1 block = TDP1 (human) enzyme inhibition. AID 485290. Potency, µM (top dose mostly 130 µM), usual class: inhibitors. actives 0.28% (n = 350,000). recombinant TDP1, AlphaScreen DNA substrate cleavage; further: nearly all actives have a fitted effect of over 40% in size
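Enzyme-compound mixtures sat 15 min at room temperature, followed by a 5 min reaction with 15 nM final substrate and 10 min with AlphaScreen beads. Recombinant human Tdp1 was used at 1 nM final.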
BLM inh = blocks DNA unwinding by human BLM helicase | actives 0.2% (n = 350,000) | P54132 | AID 2528 | Potency, µM (highest dose often 56.1 µM), actives largely listed as inhibitors | recombinant BLM DNA unwinding, fluorescence dequenching; further: nearly all actives have a fitted effect of over 35% in size
L3MBTL1 inh = L3MBTL1 (human) inhibition; AlphaScreen L3MBTL1–H3K9me1 peptide binding; AID 485360; Potency, µM (series often up to 57.1 µM), actives largely listed as inhibitors; actives 0.66% (n = 230,000); further: nearly all actives have a fitted effect of over 60% in size
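AlphaScreen assay: L3MBTL1 (50 nM final) was preincubated 30 min at room temperature with biotinylated H3(1-15)K9me1 peptide (75 nM final), then 30 min with library compounds; streptavidin donor and nickel chelate acceptor beads (10 ug/mL final) added, 30 min dark.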
APE1 inh = APE1 (human) endonuclease inhibition | actives 0.35% (n = 350,000) | recombinant APE1, TAMRA/BHQ-2 abasic DNA cleavage fluorescence | Potency, µM (series often up to 65.8 µM), usual class: inhibitors; further: nearly all actives have a fitted effect of over 55% in size
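Step 1: APE1 (0.75 nM) with compound, 15 min RT. Step 2: add 50 nM fluorophore/quencher THF duplex. Step 3: three fluorescence reads 60 s apart (525/598 nm); read 3 minus read 1 = reaction progress.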
JMJD2E inh = inhibitors of human JMJD2E histone demethylase | JMJD2E catalytic domain, FDH-coupled NADH fluorescence (FDH is formaldehyde dehydrogenase) | B2RXH2 | Potency, µM (top dose mostly 57.1 µM), most hits filed as inhibitors | actives 1.6% (n = 230,000) | AID 2147; active means well fitted inhibition curve with a large enough effect, not every such curve was filed as active; inconclusive means small, poorly fitted or top-dose-only effect, or another doubt; inactive means no such curve, though single readings can be large or run the other way; further: nearly all actives have a fitted effect of over 50% in size
RECQ1 conf = confirmation of human RECQ1 helicase inhibitors; shares compounds with RECQ1 inh-1; RECQ1 helicase DNA unwinding, fluorescence; Potency, µM (highest dose often 229 µM), usual class: inhibitors; actives 28% (n = 610); AID 2708; further: nearly all actives have a fitted effect of over 45% in size
ADP FP counter = counter-screen for RECQ1 inhibitors: ADP displacement; Potency, µM (top dose mostly 228 µM), usual class: inhibitors; ADP fluorescence polarization displacement counterscreen; actives 27% (n = 530); shares compounds with RECQ1 inh-1; further: nearly all actives have a fitted effect of over 45% in size
RECQ1 inh-2 = confirmation of human RECQ1 helicase inhibitors; actives 15% (n = 1,100); recombinant RECQ1 DNA unwinding, red fluorescence; shares compounds with RECQ1 inh-1; Potency, µM (doses to about 119 µM), hits mostly inhibitors; AID 504841; further: nearly all actives have a fitted effect of over 50% in size
Each line names hits and unclear results; the compound was inactive in the other large screens (follow-up assays come after a bar, where shown). Unless noted, the call rests on the fitted dose curve; in most records, active means well fitted curve in the direction sought with a large enough effect; inconclusive means small, poorly fitted or top-dose-only effect, or another doubt; inactive means no such curve, though single readings can be large; an effect the other way counts as inactive or inconclusive.

COc1cccc(C(=O)N2CCc3cc(OC)c(OC)cc3C2COc2ccc3c(C)cc(=O)oc3c2)c1 (stereo not given)	none (no result: RECQ1 inh-1, L3MBTL1 inh, APE1 inh, JMJD2E inh)
CN(C)/C=C/C(=O)c1ccc(Br)cc1	RECQ1 inh-1 inconclusive | RECQ1 inh-2 inactive
O=C(NCc1ccc2c(c1)OCO2)C1CCCN(S(=O)(=O)c2cccnc2)C1 (stereo not given)	RECQ1 inh-1 inconclusive | RECQ1 inh-2 inactive
CC1=Nc2cc(C(=O)O)ccc2Sc2ccc(Br)cc21	RECQ1 inh-1 0.32µM, APE1 inh inconclusive | RECQ1 conf 100µM | ADP FP counter inactive | RECQ1 inh-2 inactive
O=C1NC(=S)S/C1=C\C=C\c1ccc([N+](=O)[O-])o1	RECQ1 inh-1 13µM, APE1 inh 2.8µM, JMJD2E inh 20µM (no result: TDP1 block, L3MBTL1 inh) | RECQ1 conf inconclusive
COc1ccc(C)cc1NC(=O)c1c2c(nc3ccccc13)C(=O)N(C1CCCCC1)C2	none (no result: RECQ1 inh-1, L3MBTL1 inh, APE1 inh, JMJD2E inh)
CCCn1c(C)nc2c(c1=O)c1nc3ccccc3nc1n2CCC1=CCCCC1	JMJD2E inh inconclusive
CC1CCCC(C(=O)O)N1C(=O)CCSSCCC(=O)N1C(C)CCCC1C(=O)O (stereo not given)	none (no result: L3MBTL1 inh) | RECQ1 conf inactive | ADP FP counter inactive
O=C1C(C2=NC(C(=O)O)C3C(=O)N(c4ccccc4)C(=O)C23)=C(O)c2ccccc21 (stereo not given)	none | RECQ1 conf inactive | ADP FP counter inconclusive
CC(C)(C)n1ncc2c(=O)n(Cc3ccc(C(F)(F)F)cc3)cnc21	none (no result: RECQ1 inh-1, TDP1 block, BLM inh, L3MBTL1 inh, JMJD2E inh)
COc1ccc(CCCc2nnc(SCC(=O)Nc3ccc(Cl)cc3)o2)cc1	none (no result: RECQ1 inh-1, TDP1 block, L3MBTL1 inh, APE1 inh, JMJD2E inh)
O=C(OCc1c(F)cccc1Cl)c1cnc(Cl)c(Cl)c1	none (no result: RECQ1 inh-1, TDP1 block, L3MBTL1 inh, JMJD2E inh)
CCc1cc(C(=O)c2ccc(OC)cc2)c(NC(=O)CCC(=O)O)s1	none | RECQ1 conf inactive | ADP FP counter inactive
CCc1ccc2[nH]c(=O)c(CN(Cc3ccccc3)Cc3nnnn3Cc3ccco3)cc2c1	RECQ1 inh-1 32µM, APE1 inh inconclusive, JMJD2E inh inconclusive | RECQ1 inh-2 inactive
N#Cc1cc2c([nH]c1=S)CCCC2	none
COc1cc(C(C)=O)ccc1COc1ccc(C(=O)OCC(=O)NC2CCS(=O)(=O)C2)cc1OC (stereo not given)	RECQ1 inh-1 32µM | RECQ1 inh-2 inactive
CC(=O)Nc1ccc(-n2nnnc2SCC(=O)Nc2cccc(NC(=O)c3ccco3)c2)cc1	RECQ1 inh-1 inconclusive, APE1 inh inconclusive, JMJD2E inh inconclusive (no result: TDP1 block, L3MBTL1 inh) | RECQ1 inh-2 inconclusive
Cc1cc(C(=O)CSc2nnc(-c3ccccc3F)o2)c(C)n1Cc1cccs1	RECQ1 inh-1 inconclusive, APE1 inh inconclusive
COc1ccccc1-n1cnnc1SCC(=O)c1cc(C)n(Cc2cccs2)c1C	RECQ1 inh-1 inconclusive, APE1 inh inconclusive | RECQ1 inh-2 inactive
CCC(=O)N1c2ccccc2CC1C(=O)NCCc1ccccc1OC (stereo not given)	none (no result: RECQ1 inh-1, L3MBTL1 inh, APE1 inh, JMJD2E inh)
O=c1cc(-c2ccc(O)cc2)oc2c1ccc1ccccc12	none (no result: RECQ1 inh-1, TDP1 block, BLM inh, JMJD2E inh)
Cc1ccc2c(=O)cc(CSc3ccccc3)[nH]c2c1C	none (no result: RECQ1 inh-1, L3MBTL1 inh, APE1 inh, JMJD2E inh)
COc1ccc2sc(N(CCCN(C)C)C(=O)c3ccc(S(=O)(=O)N4CCc5ccccc5C4)cc3)nc2c1	none (no result: RECQ1 inh-1, BLM inh, JMJD2E inh)
